# Many of the other results were omitted from the sample, so hits are more common in it than they were.
# ST2 IL33 inh = inhibitors of human ST2 (IL1RL1) binding to IL-33; Q01638; 2.3% of 78,000 active; inhibition, % for hits at 17 µM; AlphaLISA ST2-Fc/biotin-IL-33 interaction, 1 h; in the data active = inhibition above about 30%
# Target sequence (Q01638 whole entry, looked up): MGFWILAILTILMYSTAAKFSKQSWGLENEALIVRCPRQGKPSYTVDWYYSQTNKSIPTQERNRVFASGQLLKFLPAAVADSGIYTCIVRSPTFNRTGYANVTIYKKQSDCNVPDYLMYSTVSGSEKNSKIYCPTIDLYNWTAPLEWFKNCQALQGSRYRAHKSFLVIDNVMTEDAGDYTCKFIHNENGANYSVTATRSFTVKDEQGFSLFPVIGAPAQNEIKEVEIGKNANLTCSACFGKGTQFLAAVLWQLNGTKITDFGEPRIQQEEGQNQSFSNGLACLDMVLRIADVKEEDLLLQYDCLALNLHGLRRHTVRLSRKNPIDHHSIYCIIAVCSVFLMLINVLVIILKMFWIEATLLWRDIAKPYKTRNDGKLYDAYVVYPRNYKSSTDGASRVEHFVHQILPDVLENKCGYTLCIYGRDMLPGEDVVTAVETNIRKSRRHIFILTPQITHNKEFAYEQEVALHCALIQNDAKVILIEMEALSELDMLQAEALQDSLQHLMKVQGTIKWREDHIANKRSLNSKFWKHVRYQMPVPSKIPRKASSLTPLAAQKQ
# Hits are given with their value; n = inactive.
SMILES,ST2 IL33 inh
Cc1nc(C(=O)Nc2ccc3c(c2)OCO3)cc2c1[nH]c1ccccc12,30%
CCC(=O)OCCNc1cc(C)c2noc3c2c1C(=O)c1ccccc1-3,33.0%
Cc1ccc(C)n1-c1ccc(OCC(=O)O)cc1,64.0%
CCOC(=O)C1C(=O)C=C(c2ccc(OC)c(OC)c2)CC1c1ccc(OC)c(OC)c1 (stereo not given),n
CCc1cn[nH]c1C1CCN(C(=O)c2cn3cccc(C)c3n2)CC1,n
Cc1cc(CNS(=O)(=O)NCc2ccccc2)ccc1N1CCCC1,n
CCOC(=O)C1(CCOC)CCN(Cc2ccc(N(C)c3ccccc3)cc2)CC1,n
COc1ccc(OC)c(N2C(=O)C3CCCCC3C2=O)c1 (stereo not given),n
CC1CCCN(C2=NC(=O)/C(=C\c3ccc(Br)cc3)S2)C1 (stereo not given),n
Cc1[nH]n(-c2ccc(Cl)cc2)c(=O)c1C=Nc1ccc(N)c([N+](=O)[O-])c1,n
O=C(Nc1nc(-c2cc3ccccc3oc2=O)cs1)c1ccccc1Br,n
COc1ccccc1NC(=O)c1ccc(F)cc1,n
COc1ccccc1CNc1ccc([N+](=O)[O-])cn1,n
COc1ccccc1Cc1noc(-c2ccc([N+](=O)[O-])cc2)n1,47.0%
CC(C)Oc1ccc(CN2CCCC(Nc3ccc(F)cc3)C2)cc1CO (stereo not given),n
COc1cc(C2NC(=O)NC(C)=C2C(=O)OCCc2ccccc2)cc(Br)c1O (stereo not given),n
CCc1ccccc1NC(=O)CSc1nnc(-c2ccncc2)n1-c1ccccc1,n
COc1ccc(NC(=O)O[C@@H]2CO[C@H]3[C@@H]2OC[C@@H]3NC(=O)Nc2cccc(C#N)c2)cc1,66.0%
CCNc1nc(N2CCCC2)nc(N2CCC(Cc3ccccc3)CC2)n1,57.0%
Cc1ccc(Cn2c(=O)c3c(nc4n3CCN4c3ccccc3)n(C)c2=O)cc1,n
CN(CCc1ccccn1)c1ncccc1CNC(=O)Nc1cccc(F)c1,n
COc1ccc(S(=O)(=O)Nc2ccc(OC)cc2[N+](=O)[O-])cc1,n
COC(=O)C1=C(N)OC2=C(C(=O)CC(c3ccccc3)C2)C1c1cccc(OC)c1OC (stereo not given),n
CCC(Nc1nc(-c2ccncc2)nc2c1CNC2)c1cc(C)ccn1 (stereo not given),n
O=C(NCc1ccccn1)c1ccc(O)cc1,n
SMILES,ST2 IL33 inh
CC(C)c1ccc(C(=O)Nc2ccccc2C(N)=O)cc1,n
COCCn1c(CNC(=O)Cc2cccc(C)c2)nc2cccnc21,n
O=C(Cc1cccs1)N1CCC(Cc2ccccc2)CC1,n
CCCCSc1nnc(-c2ccccc2N)c(=O)[nH]1,n
Cc1nonc1NC1(Nc2nonc2C)C(=O)c2ccccc2C1=O,n
COc1ccccc1Cc1nc(-c2cccc([N+](=O)[O-])c2)no1,32.0%
O=C(O)c1cccc([N+](=O)[O-])c1C(=O)Nc1cccc(Cl)c1Cl,n
CC(=O)Nc1nonc1N1C(=N)S/C(=C/c2ccc(-c3ccc(Cl)c([N+](=O)[O-])c3)o2)C1=O,n
O=C1CC(c2ccccc2)CC2=C1C(c1ccc(Cl)s1)Nc1ccccc1N2 (stereo not given),n
COc1ccc(-n2c(-c3ccc(Cl)cc3)cn3c4c(=O)n(C)c(=O)n(C)c4nc23)cc1,n
O=C(CN1CCCN(Cc2ccccc2Cl)S1(=O)=O)NC1CCCCC1,n
Cc1cc(C)n(CCOc2nonc2NCn2nc(C)cc2C)n1,n
Nc1c2c(nc3ccccc13)CCCC2 (tested in a mixture with another compound),n
CCC(=O)N1c2ccccc2-c2nnc(SC)nc2OC1c1ccc(F)cc1 (stereo not given),n
O=C(NCc1ccccc1)C1CCN(c2ccc(-c3cccs3)nn2)CC1,n
COc1cc(/C=C2\C=C(c3ccc(Cl)cc3)OC2=O)cc(Br)c1OC,n
O=C(CSCc1ccc(Cl)cc1)Nc1cccc(F)c1,n
COc1ccccc1/C=C/C1=NC(=C\C(Cl)=C\c2ccccc2)/C(=O)O1,n
COCCC(=O)N[C@H]1CC[C@]2(C)CC[C@@H]([C@H](C)C(=O)NC3CCCCC3)[C@H](O)[C@H]2[C@@H]1C,n
C=CCOc1nc2c(c(=O)n(C)c(=O)n2C)n1C,n
N#C/C(=C\c1ccc(-c2ccc3c(c2)C(=O)NC3=O)o1)c1nc2ncc(Br)cc2[nH]1,33%
COc1ccc(/C=C2/SC(=Nc3ccc(S(N)(=O)=O)cc3)NC2=O)cc1,37%
O=c1oc(-c2ccccc2)nc2ccc(Cl)cc12,n
Cc1cccc(NC(=O)CN2CCN(Cc3ccc(F)cc3Cl)S2(=O)=O)c1C,n
